The structures appear in SMILES notation. Inconclusive results are not listed. Unmarked numbers belong to inactive results. Calls of active or inactive are those of the source. The call rests on the fitted dose curve; in most records, active means well fitted cell-killing curve with a large enough effect; inconclusive means small, poorly fitted or top-dose-only effect; inactive means no such curve, though single readings can be large or run the other way.
Potency means the concentration at half of the fitted maximal effect.

This assay is described as follows: qHTS of pediatric cancer cell lines to identify multiple opportunities for drug repurposing: Primary screen for Rh41 cells (AID 1347108). Further: nearly all actives have a fitted effect of over 70% in size.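 On activity change, negative = cytotoxic: luminescence drop marks cytotoxic hits.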 To be noted: Rh41 rhabdomyosarcoma viability, CellTiter-Glo luminescence, 48 h; series mostly up to 46 µM. An excerpt: Drug repurposing or repositioning has been offered as a strategy for drug development in oncology programs. This approach has special potential for childhood cancers and other rare or orphan diseases, where the expected return on new drug development has been a disincentive to pharmaceuticals. […] In this project we exploit the poly-pharmacology of drugs to discover new indications via phenotypic screening of a panel of 19 well-characterized cell lines derived from solid tumors seen in children and adolescents. The goal is to identify approved drugs with previously unrecognized anticancer properties that has the potential to reveal new mechanisms and biological processes involved in carcinogenesis or drug resistance. We employed a titration-based paradigm (quantitative high-throughput screening or qHTS), where all compounds were tested at multiple concentrations for their effect on cell viability. Concentration-response curves (CRCs) were derived directly from the primary screen, and both potency and efficacy values were used to identify compounds with robust bioactivity profiles. We screened the NIH Chemical Genomics Center (NCGC) Pharmaceutical Collection (NPC) and Mechanism Interrogation Plate (MIPE) small molecule collections of approved and investigational compounds against these cell lines; and measured metabolically active cells after 48 hours of compound treatment as a proxy for cell viability. […] Assay Submitter: Nathalia J. Martinez, National Center for Advancing Translational Sciences, National Institutes of Health, Rockville, MD, USA; email: natalia.martinez@nih.gov Shen, M et al. Quantitative high-throughput phenotypic screening of pediatric cancer cell lines identifies multiple opportunities for drug repurposing. Oncotarget 2017 Dec 19;9(4):4758-4772. PMID 29435139.
The cells were obtained from University of North Carolina (UNC), Pediatric Preclinical Testing Program (PPT), and Coriell Institute (CI). qHTS cell viability assay: Cells were assayed in growth media at a density of 500-1,000 cells/well. Five microliters of cells were dispensed into 1,536-well, white, solid-bottom, TC-treated plates (Greiner Bio One) using a multidrop dispenser and incubated at 37 degrees C, 5% CO2, under a humidified atmosphere for 5 hours. Twenty-three nanoliters of compounds and controls (neutral control DMSO or positive control bortezomib at final concentration of 2.3 µM) were subsequently transferred by Kalypsys pintool. For primary screens, the MIPE collection was tested at 11-point dilutions (final concentrations range from 0.78 nM to 46 µM) and the NPC collection at 8-point dilutions (final concentrations range from 0.59 nM to 46 µM). Compounds tested in follow-up screens were assayed at 11-point dilutions. Cells were incubated for 48 hours, followed by addition of 3 µL of CellTiter-Glo (Promega). After a 15 min incubation at room temperature, samples were analyzed for luminescence intensity using a ViewLux High-throughput CCD imager equipped with clear filters.
Background: In qHTS, concentration-response curves come from the screen itself.
As to `CCN1CCN(C(=O)N[C@H](C(=O)N[C@@H]2C(=O)N3C(C(=O)O)=C(CSc4nnnn4C)CS[C@@H]23)c2ccc(O)cc2)C(=O)C1=O`, the activity change, negative = cytotoxic is 38.6% [at 9.22 µM].

Consider `CC(C)(O)Cn1c(NC(=O)c2ccc(-c3cn[nH]c3)s2)nc2cc(CN3CCOCC3)ccc21`, for which the Potency was 1.18 µM (active).

With `CN(C)CCN1C(=O)c2cccc3cc(N)cc(c23)C1=O`, the Potency is 23.5 µM (active).

Regarding `C=CC(=O)Nc1ccc2ncnc(Nc3ccc(OCc4cccc(F)c4)c(Cl)c3)c2c1`, the Potency was 0.235 µM (active).

In the case of `O=C1c2cccc(O)c2C(=O)c2c(O)cc(CO)cc21`, the Potency entry was “inactive”.

For the compound `CN(N=O)C(=O)N[C@H]1C(O)OC(CO)[C@@H](O)[C@H]1O` (stereo not given in full), the Potency entry is “inactive”.

On to `O=S(=O)(O)CCSSCCS(=O)(=O)O`, for which the Potency result is “inactive”.

Turning to `COc1ccc(S(=O)(=O)Nc2cc(-c3c(O)ccc4ccccc34)c(O)c3ccccc23)cc1`, the Potency was 18.7 µM (active).

For `C[C@H](CCC(=O)O)[C@H]1CCC2C3C[C@H](O)[C@@H]4C[C@H](O)CC[C@]4(C)C3CC[C@@]21C` (stereo not given in full), the Potency result is “inactive”.

On to `N#CC(=C(O)c1ccc(Cl)cc1Cl)c1nc2cc(Cl)ccc2c(=O)[nH]1`, for which the Potency entry is “inactive”.

Consider `O=C(C=Cc1ccc(CN(CCO)CCc2c[nH]c3ccccc23)cc1)NO`, for which the Potency was 0.372 µM (active).

With `CCOc1cc2c(c(F)c1OCC)C(=N)N(CC(=O)c1cc(N3CCOCC3)c(OC)c(C(C)(C)C)c1)C2`, the Potency is 23.5 µM (active).

As for `Cn1cc(-c2cnn3c(N)c(Br)c([C@H]4CCCNC4)nc23)cn1`, the Potency was 2.35 µM (active).

For the compound `C#CCC(Cc1cnc2nc(N)nc(N)c2n1)c1ccc(C(=O)N[C@@H](CCC(=O)O)C(=O)O)cc1` (stereo not given in full), the Potency result was “inactive”.

In the case of `Nc1nc2c(c(=O)[nH]1)N(C=O)[C@H](CNc1ccc(C(=O)N[C@@H](CCC(=O)O)C(=O)O)cc1)CN2`, the Potency result is “inactive”.

Turning to `CCOC(=O)N1CCN([N+]([O-])=NOc2ccc([N+](=O)[O-])cc2[N+](=O)[O-])CC1`, the Potency is 4.18 µM (active).

Consider `CN(CC(=O)N(Cc1ccc(C2CCCCC2)cc1)c1ccc(C(=O)O)c(O)c1)S(=O)(=O)c1c(F)c(F)c(F)c(F)c1F`, for which the Potency is 23.5 µM (active).

For the compound `CCN(C(=O)c1c(O)c2c(Cl)cccc2n(C)c1=O)c1ccccc1`, the Potency result is “inactive”.

On to `CCN(CC)Cc1ccc2cc(COC(=O)Nc3ccc(C(=O)NO)cc3)ccc2c1`, for which the Potency is 0.935 µM (active).

Consider `C[C@H](CCC(=O)O)[C@H]1CC[C@H]2[C@@H]3[C@H](O)C[C@@H]4C[C@H](O)CC[C@]4(C)[C@@H]3CC[C@]12C`, for which the Potency result is “inactive”.

As to `CC[C@H]1OC(=O)[C@H](C)[C@@H](O[C@H]2C[C@@](C)(OC)[C@@H](O)[C@H](C)O2)[C@H](C)[C@@H](O[C@@H]2O[C@H](C)C[C@H](N(C)C)[C@@H]2O)[C@](C)(OC)C[C@@H](C)C(=O)[C@H](C)[C@@H](O)[C@]1(C)O`, the Potency result is “inactive”.

`COC1=C2C[C@@H](C)C[C@H](OC)[C@@H](O)[C@@H](C)C=C(C)[C@H](OC(N)=O)[C@@H](OC)C=CC=C(C)C(=O)NC(=CC1=O)C2=O`: the Potency was 7.43 µM (active).

With `NS(=O)(=O)OC[C@@H]1C[C@@H](n2ccc3c(N[C@H]4CCc5ccccc54)ncnc32)C[C@H]1O`, the Potency was 1.87 µM (active).

`CC[C@H]1OC(=O)[C@H](C)[C@@H](O[C@H]2C[C@@](C)(OC)[C@@H](O)[C@H](C)O2)[C@H](C)[C@@H](O[C@@H]2O[C@@H](C)C[C@H](N(C)C)[C@@H]2O)[C@](C)(O)C[C@@H](C)C(=O)[C@H](C)[C@@H](O)[C@]1(C)O`: the Potency result is “inactive”.

With `CCOC(=O)[C@H](CCc1ccccc1)N[C@@H](C)C(=O)N1[C@@H](C(=O)O)C[C@H]2CCC[C@@H]21`, the Potency is 11.8 µM (active).

Turning to `C=C(C)[C@@H]1CC[C@]2(C(=O)O)CC[C@]3(C)[C@H](CC[C@@H]4[C@@]5(C)CC[C@H](O)C(C)(C)[C@@H]5CC[C@]43C)[C@@H]12`, the Potency result was “inactive”.

With `C[C@H]1[C@@H](OC(=O)CCC(=O)O)O[C@@H]2O[C@@]3(C)CC[C@@H]4[C@H](C)CC[C@@H]1[C@@]24OO3`, the Potency is 2.35 µM (active).

On to `Cc1cnc(Nc2ccc(CN3CCOCC3)cc2)nc1Nc1cccc(S(=O)(=O)NC(C)(C)C)c1`, for which the Potency is 3.32 µM (active).

With `CN(C)c1ccc2cc(C(=O)N[C@@H](CCCN=C(N)CCl)C(=O)NCc3ccccc3)ccc2c1`, the Potency is 14.8 µM (active).

On to `Cc1ccc([N+](=O)[O-])cc1S(=O)(=O)N(C)N=Cc1cnc2ccc(Br)cn12`, for which the Potency was 0.0662 µM (active).

As for `O=C(c1ccc(F)cc1)N1CCC[C@H](c2nc(-c3ccc(F)cc3)no2)C1`, the Potency entry is “inactive”.

Consider `CC(=O)OCC(=O)[C@@]12N=C(C)O[C@H]1C[C@H]1[C@@H]3CCC4=CC(=O)C=C[C@]4(C)[C@@H]3[C@@H](O)C[C@@]12C`, for which the Potency result was “inactive”.

Regarding `COc1ccc2cc([S+]([O-])Cc3ncc(C)c(OC)c3C)nc2c1`, the Potency result was “inactive”.

Take `NC(=NCCCCCCN=C(N)N=C(N)Nc1ccc(Cl)cc1)N=C(N)Nc1ccc(Cl)cc1`: the Potency is 7.43 µM (active).

`COC(=O)[C@H](CCCN=C(N)N)NS(=O)(=O)c1ccc(C)cc1`: the Potency entry was “inactive”.

`NC(=O)Nc1cc(-c2ccc(CN3CCOCC3)cc2)sc1C(N)=O`: the Potency was 7.43 µM (active).

For the compound `CCC(C(=O)O)C1CCC(C)C(C(C)C(O)C(C)C(=O)C(CC)C2OC3(C=CC(O)[C@@]4(CC[C@](C)(C5CC[C@@](O)(CC)C(C)O5)O4)O3)C(C)CC2C)O1` (stereo not given in full), the Potency is 3.72 µM (active).

On to `Cc1cnc(Nc2ccc(N3CCN(C)CC3)cc2)nc1Nc1cccc(S(=O)(=O)NC(C)(C)C)c1`, for which the Potency is 5.9 µM (active).

For `Oc1ccc([C@@H]2Oc3ccc(O)cc3[C@@H]3CCC[C@@H]32)cc1`, the Potency is 18.7 µM (active).

In the case of `Cc1ccc(O)c(C(CCN(C(C)C)C(C)C)c2ccccc2)c1` (stereo not given), the Potency entry is “inactive”.

The values above are taken from PubChem BioAssay (NCATS).
